Screening data from PubChem.
KB-V1 cytotox: kills drug-selected multidrug resistant KB-V1 cells; 400,000 tested, 3.4% active; Potency, µM (highest dose often 46.1 µM), actives largely listed as cytotoxic; AID 1347076; KB-V1 MDR cells viability, CellTiter-Glo, 72 h; also: % is scaled to controls: 0 for no effect and ±100 for the full control effect; nearly all actives have a fitted effect of over 60% in size
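Cytotoxicity toward P-gp-expressing KB-V1 cells was determined as loss of CellTiter-Glo luminescence after 72 h at 37 degrees C. Compounds were tested in quantitative HTS format across a concentration range, with curves fitted to normalized data.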
KB-3-1 cytotox: kills parental KB-3-1 adenocarcinoma cells | Potency, µM (doses to about 46.1 µM), most hits filed as cytotoxic | 400,000 tested, 1.4% active | KB-3-1 viability, CellTiter-Glo ATP luminescence, 72 h | AID 1347075; also: % is scaled to controls: 0 for no effect and ±100 for the full control effect; nearly all actives have a fitted effect of over 60% in size
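Cells are dispensed, compounds pinned in, plates held at 37 °C for 72 h, then CellTiter-Glo is added and luminescence read after 10 minutes. Cell line: parental KB-3-1 in phenol-red-free DMEM, 10% FBS.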
MCF10A rereplic: induces DNA re-replication in MCF 10a normal breast cells; Potency, µM (highest dose often 46.1 µM), for inactives: top-dose activity, positive = re-replication, usual class: activators; 350,000 tested, 2.9% active; MCF 10A DNA re-replication, Hoechst nuclear intensity, 48 h; AID 624296; also: % of control where 0% means no effect; nearly all actives have a fitted effect of over 50% in size
RGS4 inhibitor: human RGS4 inhibition; P49798; Transcreener GDP fluorescence polarization, RGS4-accelerated GTP hydrolysis; Potency, µM (titrated, usually from 114 µM), for inactives: at the highest dose activity change, negative = inhibition, actives largely listed as inhibitors; 390,000 tested, 0.039% active; AID 504845; also: % is scaled to controls: 0 for no effect and ±100 for the full control effect; nearly all actives have a fitted effect of over 75% in size
Target sequence (P49798 whole entry, looked up): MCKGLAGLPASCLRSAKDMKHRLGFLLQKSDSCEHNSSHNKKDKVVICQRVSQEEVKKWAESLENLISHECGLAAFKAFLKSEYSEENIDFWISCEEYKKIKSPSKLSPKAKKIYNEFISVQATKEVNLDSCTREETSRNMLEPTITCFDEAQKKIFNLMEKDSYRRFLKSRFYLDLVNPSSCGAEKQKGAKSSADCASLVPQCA
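MLSMR compounds (23 nl, pin-transferred) preincubated 10 min at room temperature with a 500nM (2x) first reagent, then RGS4 at 900nM (2x) plus Transcreener GDP mix added; fluorescence polarization (620/688 nm) read before and after 90 min at 30 °C.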
TSG101-PTAP inh: blocks PTAP/TSG101 interaction to inhibit HIV-1 budding | Potency, µM (titrated, usually from 115 µM), without a hit: at the highest dose activity change, negative = inhibition, usual class: inhibitors | Q99816 | 340,000 tested, under 10 active | Fluorescence polarization, FITC-PTAP peptide / Tsg101 binding; active = well fitted inhibition curve with a large enough effect in the main read-out, with a control signal flat, not every such curve was filed as active; inconclusive = small, poorly fitted or top-dose-only effect, or effect the other way, or a change in a side signal; inactive = no such curve, though single readings can be large or run the other way; also: % of control where 0% means no effect
Target sequence (Q99816 whole entry, looked up): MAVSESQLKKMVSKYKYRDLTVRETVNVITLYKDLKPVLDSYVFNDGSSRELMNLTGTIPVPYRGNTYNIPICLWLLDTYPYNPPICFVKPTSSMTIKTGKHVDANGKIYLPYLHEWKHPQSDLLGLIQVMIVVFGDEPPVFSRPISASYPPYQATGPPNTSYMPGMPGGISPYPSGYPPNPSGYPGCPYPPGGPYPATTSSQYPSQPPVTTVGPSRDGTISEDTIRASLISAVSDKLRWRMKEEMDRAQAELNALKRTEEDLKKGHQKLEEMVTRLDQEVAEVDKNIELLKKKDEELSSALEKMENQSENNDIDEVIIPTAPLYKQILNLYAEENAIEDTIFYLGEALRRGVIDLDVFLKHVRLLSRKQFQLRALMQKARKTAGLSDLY
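Compounds were pin-transferred onto Tsg101 binding domain (10 uM final) in HEPES pH 7.5 buffer, then FITC-PTAP peptide was added at 50 nM final. After 20 min at RT, polarization reported peptide displacement across a qHTS concentration series.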
SW480 rereplic: DNA re-replication induction in SW480 cells. Potency, µM (doses to about 46.1 µM), for the others: at the top dose re-replication activation, usual class: activators. SW480 DNA re-replication, Hoechst DNA content imaging, 48 h. 340,000 tested, 1.8% active. AID 624297; also: % of control where 0% means no effect; nearly all actives have a fitted effect of over 55% in size
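Cells (250 per well) received 23 nL compound or DMSO by pin tool and were kept 48 hr at 37 C, 5% CO2. Nuclei were then stained with Hoechst for 40 min and scanned for DNA content.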
Numbers without * were called inactive; i = inactive; u = inconclusive; x = not tested or not shown; [ ] = another dose, or the depositor's remark. Compounds with a hit are over-represented: about 6.6% of the library has one in this group of screens. Unless noted, calls follow the shape of the dose curve; as a rule, active = well fitted curve in the direction sought with a large enough effect; inconclusive = small, poorly fitted or top-dose-only effect, or another doubt; inactive = no such curve, though single readings can be large; an effect the other way counts as inactive or inconclusive. Potency is read from the fitted curve at half-maximal effect.

SMILES | KB-V1 cytotox | KB-3-1 cytotox | MCF10A rereplic | RGS4 inhibitor | TSG101-PTAP inh | SW480 rereplic
CCNC(=S)Nc1scc(-c2ccccc2)c1C(=O)OCC | u | u | u | u | -2% | 4%
CC(=O)O[C@H]1CC[C@H]2[C@@H]3CCc4cc(O)ccc4[C@H]3CC[C@]12C | 15µM* | u | u | 4% | 1% | u
COCCCNC(=O)c1c(N)n(-c2ccccc2)c2nc3ccccc3nc12 | u | i | 23µM* | -30% | -2% | 21µM*
COc1cc2c(cc1OC)C(c1cccc(Cl)c1)CC(=O)N2 (centres undefined) | i | i | 0% | -40% | -3% | -6%[9.22 µM]
COc1cc(OC)c(NS(=O)(=O)c2cc(-c3cnc(C)o3)ccc2OC)cc1Cl | i | u | x | -9% | x | x
N=c1c(C(=O)NCc2ccco2)cc2c(=O)n3ccccc3nc2n1CCc1ccccc1 | 21µM* | 18µM* | 8.2µM* | 9% | -7% | 13µM*
CCCN1C(=O)C(Cc2nc3ccccc3c(=O)n2CC)c2ccccc21 (centres undefined) | x | x | x | 3% | x | x
CN(C)c1ccc(/C=C/c2ccnc3ccccc23)cc1C=O | i | i | x | x | x | x
COc1cccc(CNC(=O)CCc2c(C)c3ccc(O)c(C)c3oc2=O)c1 | x | x | x | -21% | x | x
COC(=O)c1sccc1S(=O)(=O)N(CC(=O)NCc1ccccc1)c1ccc(C)cc1 | i | i | x | -24% | x | x
CCCC(=O)NC(c1cccc([N+](=O)[O-])c1)c1ccc2cccnc2c1O (centres undefined) | u | 9.2µM* | x | x | x | x
CCn1c(=O)c2cc(S(=O)(=O)NCc3ccccc3)ccc2n(CC)c1=O | 15µM* | i | 13% | -3% | -4% | -1%
COc1ccc(N2CCN(C3CCCN(Cc4cccc(C(C)=O)c4)C3)CC2)cc1 (centres undefined) | i | i | 23µM* | -1% | -4% | -16%
O=C(N=Nc1c(O)n(Cc2ccccc2)c2ccccc12)c1cc2ccccc2cc1O | u | u | 10µM* | -6% | 0% | u
Cc1nc2ccc(S(=O)(=O)N(CC(=O)Nc3cccc(C)c3C)Cc3ccccc3)cc2s1 | i | i | x | -10% | x | x
CCCCCCCCCCn1ccc(=N)cc1 | u | 2.3µM* | u | 13% | 0% | 21µM*
c1ccc(N=c2nc(-c3ccccc3)n(-c3ccccc3)s2)cc1 | 16µM* | u | x | -36% | x | x
C#C[C@]1(O)CCC2C3CCC4=CC(=O)CCC4C3CC[C@@]21C (some centres undefined) | x | x | -6% | x | x | 3%
CC(NC(=O)[C@H](Cc1c[nH]c2ccccc12)NC(=O)[C@@H]1Cc2ccccc2CN1)c1ccccc1 (some centres undefined) | i | i | 13% | -17% | -4% | 0%
COc1cc(OC)c(/C=C/c2ccc3ccccc3[n+]2C)c(OC)c1 | i | 0.73µM* | x | x | x | x
CCC1N=C(SC)NC(C)=C1C(=O)c1ccccc1 (centres undefined) | i | i | 0% | -14%[56.9 µM] | -4% | 3%
O=C(c1noc2c1CCCCC2)N1CCN(c2cccc(C(F)(F)F)c2)CC1 | x | x | x | 30% | x | x
CCOC(=O)c1cnc(SSc2ncc(C(=O)OCC)c(N)n2)nc1N | i | i | 5% | -103% | 1% | -3%
COc1ccccc1-c1cccc(-c2nc(C(=O)Nc3nccs3)cc3c2[C@@H](CCO)N(C(=O)CC2CC2)C3)c1 | u | i | x | x | x | x
CCOC(=O)CN1N=C(/C=C/c2ccc(C)cc2)CCC1=O | 5.8µM* | 5.2µM* | 13% | 4% | 0% | 14%
SMILES | KB-V1 cytotox | KB-3-1 cytotox | MCF10A rereplic | RGS4 inhibitor | TSG101-PTAP inh | SW480 rereplic
O=C1C=C(c2ccc(CO)cc2)C[C@@H](c2ccc3c(c2)OCO3)C1 | i | i | 0.58µM* | 2% | x | -21%
O=c1c(-c2nc3ccccc3s2)cccn1Cc1ccc(Cl)cc1 | i | i | 3.3µM* | -49% | -7% | u
O=C(N/N=C/c1cc([N+](=O)[O-])ccc1Cl)c1cnccn1 | i | 2.6µM* | u | 0% | -1% | 5.2µM*
Cn1nc(-c2ccncc2)nc2c(=O)n(C)c(=O)nc1-2 | u | 1.8µM* | x | 0% | x | x
COc1cccc(CNC(=O)c2cc3n(n2)CCCN(Cc2ccc(C)cc2)C3=O)c1OC | i | i | x | -5% | x | x
COc1ccc(-c2nn3c(-c4cc(-c5ccccc5)n[nH]4)nnc3s2)cc1OC | i | i | x | -15% | x | x
Cc1ccc(/C=N/Nc2nncc(-c3ccccc3)n2)o1 | i | i | -34% | -22% | 0% | u
CCOC(=O)c1c(/N=C/N(C)C)sc(/C=N/Nc2ccccc2)c1-c1ccccc1 | i | i | 21µM* | -22%[11.4 µM] | -5% | u
COc1ccc(/C=N/Nc2ncc(C(F)(F)F)cc2Cl)c(OC)c1OC | i | i | 17% | -15% | -4% | -7%
CCCn1c(-c2ccccc2)cc(SC)c(C#N)c1=O | i | i | 5% | 13% | -6% | 5.8µM*
O=C(c1ccc2ncsc2c1)N1CCN(c2nc3ccccc3s2)CC1 | 7.3µM* | u | -15% | -4% | -3% | -9%
Cn1cc([N+](=O)[O-])c(C(=O)Nc2nc(-c3ccc(Cl)cc3)cs2)n1 | 13µM* | 6.5µM* | 5.2µM* | -2% | -1% | 5.8µM*
COc1cc(OC)cc(-n2c(=O)c3ccccc3n(Cc3ccccc3C#N)c2=O)c1 | i | i | x | 24% | x | x
CCN(CC)S(=O)(=O)c1ccc(C(=O)NCCSc2c(-c3ccc(C)cc3)[nH]c3ccccc23)cc1 | i | i | x | 9% | x | x
O=C(/C=C/c1ccccc1Cl)Nc1cccc(S(=O)(=O)NC2=NCCCCC2)c1 | i | u | 22% | -32% | 1% | 0%
CS(=O)(=O)c1ccc(Sc2nc3ccccc3s2)c([N+](=O)[O-])c1 | u | i | u | -25% | -4% | 7.3µM*
O=c1c2ccccc2oc2cc(-c3ccc4[nH]ccc4c3)ccc12 | i | u | u | -2% | 0% | 4.1µM*
Cn1c(Oc2ccc(Cl)cc2)c(C=O)c2ccccc21 | u | 21µM* | u | 9% | -7% | -1%[9.22 µM]
C=CCNc1nc2cc(-c3ccccc3C)sc2c(=O)n1C | u | 21µM* | x | x | x | x
